# From PubChem
# KB-V1 cytotox – KB-V1 MDR subline cytotoxicity | KB-V1 MDR cells viability, CellTiter-Glo, 72 h | Potency, µM (top dose mostly 46.1 µM), hits mostly cytotoxic | 400,000 tested, 3.4% active | AID 1347076; note: % is set by controls: 0 for no effect and ±100 for the full control effect; nearly all actives have a fitted effect of over 60% in size
#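 Potencies derive from concentration-effect curves fitted to normalized luminescence (CellTiter-Glo) of KB-V1 cells treated for 72 h at 37 degrees C in phenol-red-free DMEM containing 10% FBS.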
# MCF10A rereplic – induces DNA re-replication in MCF 10a normal breast cells | MCF 10A DNA re-replication, Hoechst nuclear intensity, 48 h | Potency, µM (titrated, usually from 46.1 µM), for inactives: top-dose activity, positive = re-replication, usual class: activators | 350,000 tested, 2.9% active | AID 624296; note: % of control where 0% means no effect; nearly all actives have a fitted effect of over 50% in size
# SW480 rereplic – DNA re-replication induction in SW480 cells | SW480 DNA re-replication, Hoechst DNA content imaging, 48 h | 340,000 tested, 1.8% active | Potency, µM (top dose mostly 46.1 µM), without a hit: at the top dose re-replication activation, actives largely listed as activators; note: % of control where 0% means no effect; nearly all actives have a fitted effect of over 55% in size
#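 Image-based DNA-content assay: after two days of treatment, nuclei were labelled with the DNA dye Hoechst and imaged, and hits were compounds raising the count of nuclei showing high fluorescence intensity.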
# KB-3-1 tox – KB-3-1 parental cell cytotoxicity; KB-3-1 viability, CellTiter-Glo ATP luminescence, 72 h; Potency, µM (doses to about 46.1 µM), actives largely listed as cytotoxic; 400,000 tested, 1.4% active; AID 1347075; note: % is set by controls: 0 for no effect and ±100 for the full control effect; nearly all actives have a fitted effect of over 60% in size
#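 KB-3-1 cells, DMEM (no phenol red) + 10% FBS; compound by pin transfer, 72 h, 37 °C. Readout: CellTiter-Glo luminescence after 10 min. Data normalized, curve-fitted.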
# PINK1 modulator – modulators of PINK1 expression | 410,000 tested, 0.2% active | PINK1 immunofluorescence, high-content cytometry, 24 h | AID 624263 | Potency, µM (highest dose often 76.6 µM), inactives show at the highest dose activation (PINK1 increase), most hits filed as activators; active = well fitted activation curve with a large enough effect; inconclusive = small, poorly fitted or top-dose-only effect; cell line not stated here; note: % of control where 0% means no effect; nearly all actives have a fitted effect of over 65% in size
#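 Readout is PINK1 immunofluorescence, quantified alongside mitochondrial, cell and nuclear markers by laser-scanning microplate cytometry. Cells from a stable line were exposed to compound titrations (5 concentrations) for 24 hours, with CCCP controls.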
# Starred values were filed as active, the others as inactive; i = inactive; ? = inconclusive; . = not tested or not shown; [ ] = remark or other dose. This is a sample that favours compounds with a hit; in the whole collection about 6.7% have one here. Unless noted, calls come from the whole dose curve; as a rule, active = well fitted curve in the direction sought with a large enough effect; inconclusive = small, poorly fitted or top-dose-only effect, or another doubt; inactive = no such curve, though single readings can be large; an effect the other way counts as inactive or inconclusive. Potency is the fitted concentration of half-maximal effect.
SMILES,KB-V1 cytotox,MCF10A rereplic,SW480 rereplic,KB-3-1 tox,PINK1 modulator
CCCCNC(=O)c1cccc(-n2cnc3cccnc32)c1C,i,.,.,i,-1%
O=C(CCCN=C1NS(=O)(=O)c2ccccc21)OCC(=O)c1ccccc1Cl,i,3.7µM*,-4%,i,-1%
COCCN1C(=O)C(C(=O)OC)CC2=C1CC(C)(C)CC2=O (stereo not drawn),i,-2%,-10%,i,2%
Cc1[nH]c2ccccc2c1C(=O)COC(=O)C1CC(O)CN1S(=O)(=O)c1ccc(Cl)cc1 (stereo not drawn),i,-5%,-3%,i,1%
CCc1cc(C(c2ccncc2)N2CCN(C)CC2)c(NC(=O)c2ccccc2)s1 (stereo not drawn),21µM*,-34%,-693%,i,-1%
COc1ccc(S(=O)(=O)N2CCOCC2)cc1NC(=O)C1CC(=O)N(c2ccc3c(c2)OCCO3)C1 (stereo not drawn),?,.,.,i,1%
COc1ccc(-c2cc(=O)c3cc(OCC(=O)OC(C)C)ccc3o2)cc1,i,.,.,i,1%
COC(=O)[C@@]1(Cc2ccc(F)cc2)[C@H]2C(CC(=O)C(=O)N3CCCC3)C(=O)C[C@H]2CN1C(=O)c1ccccc1 (stereo partly drawn),?,.,.,i,2%
O=C1C=CC(=O)N1c1cccc(-c2ccccc2)c1,i,21µM*,?,i,5%
O=[N+]([O-])c1ccc2[nH]c(=S)sc2c1,12µM*,?,-1%,?,?
Clc1ccc(CSc2ncn(-c3ccccc3)n2)cc1,21µM*,6%,-14%,i,0%
COc1ccc(C(=O)NC2CCCc3ccccc32)cc1S(=O)(=O)N1CCOCC1 (stereo not drawn),?,20%,10µM*,i,1%
O=C(NCCOc1cccc(Oc2ccccc2)c1)c1cc(-n2cnnc2)ccc1Cl,16µM*,3%,0%,i,-4%[38.3 µM]
Cc1ccc(C(=O)Nc2nnc(CC(=O)N/N=C/c3ccc(O)c(O)c3)s2)cc1,i,27%,-10%,i,4%
COc1ccc(-c2cc3nc(C)c(CCC(=O)N4CCN(c5cc(C)ccc5C)CC4)c(C)n3n2)c(OC)c1,i,.,.,i,2%
CC1(C)Cc2c(sc3nn[nH]c(=O)c23)CO1,?,-5%,-1%,i,-1%
Cc1cccc(NC(=O)CSc2nc3c(c(=O)[nH]2)CN(Cc2ccc4c(c2)OCO4)CC3)c1C,i,.,.,i,2%
CNc1oc(/C=C/c2ccccc2)nc1C#N,i,21µM*,?,i,5%
Cc1cc(Br)cn2c(Cc3ccccc3)c(-c3cccc(Br)c3)nc12,?,.,.,i,0%
CC(C)Cn1c(N)c(C(=O)COC(=O)c2cccn2C)c(=O)n(C)c1=O,i,25%,-1%,?,1%
CN(C)c1ccc(Sc2ccc3nc(N)nc(N)c3c2)cc1,8.2µM*,.,.,8.2µM*,-2%
COc1ccc(Cn2c(SCc3ccc(C)cc3)nc3cc(OC)c(OC)cc3c2=N)cc1Cl,?,4.1µM*,?,?,-2%
COc1ccccc1-c1ccnc(-n2ncc(C(=O)NC(c3cccnc3)C(F)(F)F)c2C)n1 (stereo not drawn),.,.,.,.,6%
COc1ccc(NC(=S)Nc2ccc(OCc3ccccc3)cc2)c(OC)c1,16µM*,9%,12%,?,-2%
COc1ccc2sc(-c3ccccc3OC)c(-c3ccc(O)cc3)c2c1,i,16µM*,2%,i,4%
SMILES,KB-V1 cytotox,MCF10A rereplic,SW480 rereplic,KB-3-1 tox,PINK1 modulator
O=C(CCNS(=O)(=O)c1ccc(OC(F)(F)F)cc1)N1CCN(C/C=C/c2ccccc2)CC1,6.5µM*,?,2%,?,0%
Cc1ccc(C2C(C#N)=C(N)Oc3cc(N)ccc32)cc1 (stereo not drawn),i,?,6%,i,7%
COc1ccc(C(CNC(=O)c2cc3c(s2)CCC(C)C3)N2CCCC2)cc1 (stereo not drawn),i,?,?,21µM*,3%
Cc1nn(-c2ccccc2)c(C)c1/C=N/NC(=O)c1cc(-c2cccc3ccccc23)n[nH]1,i,?,?,i,4%
Cn1c(=O)c(=O)n(C)c2cc(N3CCCC3)c(NC(=O)c3ccccc3Cl)cc21,i,.,.,i,-1%
Cc1ccc(S(=O)(=O)NCCNS(=O)(=O)c2ccc(C)cc2)cc1,i,-5%,2%,i,0%
COc1ccc(NC(C)C(=O)Nc2ccc(C#N)cc2)cc1Cl (stereo not drawn),21µM*,7%,-9%,i,-1%
CC(=O)C1CCC2C3CC=C4N(C)C(=O)CCC4(C)C3CCC12C (stereo not drawn),?,10%,0%,i,-3%
Cc1ccc(CN2CC34C=CC(O3)C(C(=O)NCc3ccco3)C4C2=O)cc1 (stereo not drawn),18µM*,0%,-4%,i,-1%
COc1cccc(NC(=O)C2(C)CCN2C(=O)CC2CC2)c1 (stereo not drawn),i,.,.,i,1%
CC(C)(C)c1ccc(CC(=O)N2CCC2(C)C(=O)Nc2cnc3ccccc3c2)cc1 (stereo not drawn),16µM*,.,.,?,6%
O=C(COc1ccc(Cl)cc1Cl)N1CCCN(C(=O)COc2ccc(Cl)cc2Cl)CC1,8.2µM*,?,?,?,-1%
COc1ccccc1NC(=O)c1oc2ccccc2c1C,i,.,.,i,2%
N#Cc1cnn(-c2ccc([N+](=O)[O-])cc2[N+](=O)[O-])c1N,?,.,.,18µM*,0%
Cc1c(C(=O)Nc2ccccc2)sc2nc(-c3cc4ccccc4oc3=O)[nH]c(=O)c12,i,.,.,i,?
N#Cc1nc(COc2ccccc2)oc1NCCN1CCOCC1,i,1%,7%,i,0%
Cn1nnnc1Sc1ncnc2scc(-c3cccc(C(F)(F)F)c3)c12,?,3.3µM*,?,?,-1%
COc1cccc(C(=O)C(C#N)=C(SC)SC)c1,i,?,?,i,1%
CCN(CC)C(=O)[C@H]1C[C@H](CC(=O)NCc2ccc(OC)c(OC)c2)C(=O)N2CCc3c([nH]c4ccc(Cl)cc34)[C@]12C,i,-8%,-5%,i,2%
COC(=O)c1sccc1NC(=O)Nc1ccccc1Cl,i,4%,-4%,i,1%
O=C(CSc1cccc[n+]1[O-])CSc1cccc[n+]1[O-],?,-14%,6.5µM*,i,-2%
Cc1cc(SCC(=O)N/N=C/c2ccc(O)cc2O)c(C)cc1Br,10µM*,13%,?,?,-3%
CCn1c(/C=C/c2c[nH]c3ccccc23)nc2ccccc2c1=O,i,21µM*,?,i,?
FC(F)(F)c1cccc(-c2ccn3ncnc3n2)c1,21µM*,7%,11%,i,0%
O=C1N=C(N2CCN(c3cccc4ccccc34)CC2)S/C1=C/c1cccs1,i,-21%,1%,i,0%
